Inconclusive results are not listed. Calls of active or inactive are those of the source.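 Rule for the calls, unless noted: active = binding below the plate cutoff, the plate median minus 3 SD, with a reading above zero; inconclusive = below the plate cutoff but reading exactly zero; inactive = the rest.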
Assays:
[1] = yeast TOR pathway RPL19A-GFP modulators, primary screen, cell-based, S. cerevisiae, multiplex flow cytometry (AID 1862; in the data active = percent of DMSO control GFP below about 86%;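 note: lower values mimic rapamycin by blocking the RPL19A rise seen in DMSO cells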); conditions: S. cerevisiae RPL19A-GFP strain, flow cytometry fluorescence, 3 h; at 10 µM; stronger effect = lower value
[2] = modulators of MEP2-GFP levels in yeast, primary screen, S. cerevisiae, multiplex flow cytometry (AID 1867;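 active = GFP response, as percent of the DMSO control, above the screen-wide mean plus 3 SD, about 139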;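 note: median GFP channel fluorescence of barcode-gated MEP2-GFP cells measured by flow cytometry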); conditions: S. cerevisiae MEP2-GFP strain, 3 h, at 10 µM, stronger effect = higher value, 100% means same as DMSO wells
[3] = modulators of CIT2-GFP expression in yeast, primary screen, S. cerevisiae, GFP fusion, multiplex flow cytometry (AID 1870;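 active = percent response above a set limit, the screen-wide mean plus 3 SD, cut at about 130% in these data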;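 note: barcoded CIT2-GFP strain pooled with four other GFP strains with rapamycin as positive control; median GFP fluorescence per well over plate mean of DMSO wells so 100% = DMSO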); conditions: 3 h, at 10 µM, stronger effect = higher value
[4] = modulators of LAP4-GFP expression in yeast, primary screen, S. cerevisiae, multiplex flow cytometry (AID 1873;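 active = GFP signal, as percent of the solvent control, above the screen mean plus 3 SD, about 149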); conditions: 3 h, at 10 µM, stronger effect = higher value
[5] = modulators of AGP1-GFP expression in yeast TOR pathway, primary screen, cell-based, multiplex flow cytometry, S. cerevisiae (AID 1887;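 active = GFP signal above the screen-wide mean plus 3 SD, that is over about 124.5% of the solvent control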;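 note: AGP1-GFP fusion strain of S. cerevisiae within a five-strain barcoded multiplex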); conditions: 3 h, at 10 µM, stronger effect = higher value
[6] = RPL19A-GFP modulators, yeast TOR pathway, confirmation, cell-based, S. cerevisiae, flow cytometry, cherry picks, mother/daughter gates (AID 2270;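 active = GFP response below 50% of the DMSO control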); conditions: S. cerevisiae RPL19A-GFP strain, 3 h, at 10 µM, stronger effect = lower value, 100 = same GFP as DMSO wells
[7] = LAP4-GFP expression modulators in yeast, confirmation, cell-based, cherry picks, flow cytometry, mother/daughter gates (AID 2271;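 active = GFP response above 150% of the DMSO control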;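 note: ratio of sample to DMSO plate mean so 100% equals DMSO level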); conditions: S. cerevisiae LAP4-GFP strain, 3 h, at 10 µM, stronger effect = higher value, 100 means same as DMSO control
[8] = modulators of MEP2-GFP levels in yeast, confirmation, S. cerevisiae, flow cytometry GFP, cherry picks (AID 2272;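 active = GFP response above 150% of the DMSO control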;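 note: ratio of well signal to plate DMSO mean so 100% equals DMSO level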); conditions: S. cerevisiae MEP2-GFP strain, 3 h, at 10 µM, stronger effect = higher value
[9] = modulators of CIT2-GFP expression in yeast, confirmation, S. cerevisiae, GFP fusion, cherry picks, mother/daughter gates (AID 2274;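 active = GFP response above 150% of the DMSO level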); conditions: S. cerevisiae CIT2-GFP strain, flow cytometry, 3 h, at 10 µM, stronger effect = higher value
[10] = inhibitors of CD8+ T cell-vesicle binding, pilot screen, LFA-1/ICAM-1 modulator project, MLPCN validation set, flow cytometry (AID 2523;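 active = response below a set limit, under 55% cells CD8-positive and vesicle-bound, and CD8 cells' 90th-percentile brightness under 279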;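 for vesicle binding response: mean PE anti-B7-1 fluorescence of CD8+ cells relative to row control; 100% = QL9-loaded vesicles with DMSO vehicle in the same plate row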); conditions: 2C mouse CD8+ T cells, at 7 µM, stronger effect = lower value; double positive events: measured here: CD8+/vesicle+ event percentage
[11] = molecular target: Integrin beta-1 (Homo sapiens) + Integrin alpha-4 (Homo sapiens) (UniProt P13612+P05556); test: inhibition of HUTS-21 binding to VLA-4, pilot screen, VLA-4 allosteric modulator project, U937 cells, HUTS-21 mAb, flow cytometry, validation set (AID 2674;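 active = inhibition above 50%, about 3 SD of the validation set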;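 note: antibody binding induced by the VLA-4 ligand LDV present at three times its Kd; 0% = LDV ligand with antibody and no compound and 100% = antibody without LDV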); conditions: HUTS-21 LIBS mAb binding, at 6.7 µM, stronger effect = higher value, binding induced by LDV ligand
[12] = superoxide lowering in aged yeast cells, pilot screen, validation compound set (AID 2706;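 active = superoxide response below 65% of plate, a cut near 3 SD across the whole screen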;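 note: yeast exposed to compound for one week at 30 degrees C before staining; 100% = mean of all compound wells on the same plate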); conditions: S. cerevisiae aging, superoxide DHE fluorescence; at 10 µM; stronger effect = lower value
[13] = molecular target: Beta-adrenergic receptor kinase 1 (Homo sapiens) (UniProt P25098); test: GRK2 binders displacing RNA aptamer, biochemical, validation, human GRK2, bead flow cytometry (AID 488806;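 active = aptamer binding inhibition above 30%, about 3 SD of noise from non-fluorescent compounds; inactive = inhibition at or below 30%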); conditions: bead-bound GRK2, FAM-aptamer displacement, at 10 µM, stronger effect = higher value
[14] = molecular target: Beta-2 adrenergic receptor (Homo sapiens) (UniProt P07550); test: beta2AR agonists driving receptor internalization, pilot screen, cell-based, FAP fluorogen, flow cytometry, validation set (AID 504459;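 active = percent response above 42, roughly 3 SD of non-fluorescent test compounds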;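 note: agonist-driven loss of surface beta2AR via internalization measured by FAP dye flow cytometry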); conditions: Am2.2-beta2AR cells, FAP surface receptor flow cytometry; at 10 µM; stronger effect = higher value
[15] = molecular target: AP-2 complex subunit beta (Homo sapiens) (UniProt P63010); test: inhibitors of arrestin peptide binding to AP2, pilot screen, biochemical, validation set, GST-AP2 beads, flow cytometry (AID 504541;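 active = inhibition above 54%, about 3 SD of non-fluorescent compounds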;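 note: AP2 carries R879A mutation and is captured from E. coli lysate; bead-bound FITC arrestin peptide fluorescence measuring arrestin peptide binding to AP2; 0% = DMSO wells and 100% = excess unlabeled arrestin peptide control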); conditions: FITC arrestin peptide, at 10 µM, stronger effect = higher value, AP2 beta2 appendage fragment, R879A mutant
[16] = yeast V-ATPase proton transport modulators, S. cerevisiae, pHLuorin, HTS validation (AID 504600; in the data active = response above about 15%;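 note: plate controls were DMSO for no effect and reference compound for full effect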); conditions: S. cerevisiae pHLuorin cytosolic pH, at 10 µM, stronger effect = higher value
[17] = tested on: anti-desmoglein-3 scFv antibody binding to human DSG3; test: inhibitors of anti-DSG3 scFv binding to DSG3, pilot screen, biochemical, validation compound set, bead-based, flow cytometry (AID 588368); conditions: Protein G beads, DSG3-Fc, scFv-GFP binding, at 10 µM, stronger effect = lower value;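 note: signal is the median channel fluorescence of bead-bound GFP antibody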
[18] = inhibitors of fungal efflux pumps CDR1, CDR2, MDR1, pilot screen, validation compound set, multiplex, phenotypic (AID 588506;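 active = efflux inhibition above 0.42, the validation set average plus 4 SD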;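 note: Nile Red retained in cells so higher fluorescence means more efflux inhibition; 0 = negative control wells and 1 = enniatin B 25 µM full block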); conditions: S. cerevisiae pump-expressing triplex, Nile Red efflux flow cytometry; at 10 µM; stronger effect = higher value; the pumps come from Candida albicans
[19] = molecular target: ATP-binding cassette sub-family B member 6 (Homo sapiens) (UniProt Q9NP58); test: ABCB6 transporter inhibitors, pilot screen, K562-ABCB6 cells, flow cytometry, validation set (AID 588550;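 active = inhibition above the screen-wide mean plus 3 SD, about 51%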;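 note: 0% = DMSO wells and 100% = benzethonium chloride 70 µM positive control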); conditions: K562-ABCB6 porphyrin accumulation, 1 h, at 10 µM, stronger effect = higher value
[20] = promoters of myeloid differentiation in arrested cells, primary screen, cell-based, GFP/MAC1 double positive, flow cytometry, validation set (AID 588685;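 active = differentiation response of at least 50%, scaled between solvent and reference control, from cells with both markers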;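 note: compound exposure lasts four days before antibody staining and flow analysis; 0% = DMSO wells and 100% = 5 µM fulvestrant positive control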); conditions: ER-HoxA9 marrow cells, stronger effect = higher value, normalized: vehicle 0, fulvestrant 100
[21] = measured here: daughter cell gate
[22] = measured here: mother cell gate
[23] = measured here: daughter cell gate response
[24] = measured here: mother cell gate response

Chain of Integrin beta-1 (Homo sapiens) + Integrin alpha-4 (Homo sapiens) (P05556 whole entry, looked up): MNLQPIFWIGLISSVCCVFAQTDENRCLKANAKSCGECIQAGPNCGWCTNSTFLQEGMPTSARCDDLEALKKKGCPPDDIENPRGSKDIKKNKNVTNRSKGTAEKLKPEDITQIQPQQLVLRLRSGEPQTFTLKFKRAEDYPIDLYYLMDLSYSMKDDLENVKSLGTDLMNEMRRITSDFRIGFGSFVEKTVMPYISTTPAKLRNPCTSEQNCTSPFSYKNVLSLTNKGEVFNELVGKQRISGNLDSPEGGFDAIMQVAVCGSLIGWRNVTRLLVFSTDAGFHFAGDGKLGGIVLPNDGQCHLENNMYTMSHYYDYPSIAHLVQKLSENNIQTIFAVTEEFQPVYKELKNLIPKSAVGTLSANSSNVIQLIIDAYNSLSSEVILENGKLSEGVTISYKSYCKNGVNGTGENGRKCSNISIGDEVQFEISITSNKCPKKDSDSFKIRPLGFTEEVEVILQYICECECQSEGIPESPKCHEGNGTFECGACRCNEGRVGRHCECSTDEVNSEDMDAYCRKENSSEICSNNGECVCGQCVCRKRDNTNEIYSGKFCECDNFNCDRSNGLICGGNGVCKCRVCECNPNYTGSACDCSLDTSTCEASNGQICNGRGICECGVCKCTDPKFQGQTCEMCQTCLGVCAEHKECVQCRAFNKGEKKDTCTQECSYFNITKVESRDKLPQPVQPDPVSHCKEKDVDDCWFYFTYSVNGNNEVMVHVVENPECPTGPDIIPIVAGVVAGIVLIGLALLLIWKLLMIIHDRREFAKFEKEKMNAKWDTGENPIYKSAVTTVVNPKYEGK
Chain of Integrin beta-1 (Homo sapiens) + Integrin alpha-4 (Homo sapiens) (P13612 whole entry, looked up): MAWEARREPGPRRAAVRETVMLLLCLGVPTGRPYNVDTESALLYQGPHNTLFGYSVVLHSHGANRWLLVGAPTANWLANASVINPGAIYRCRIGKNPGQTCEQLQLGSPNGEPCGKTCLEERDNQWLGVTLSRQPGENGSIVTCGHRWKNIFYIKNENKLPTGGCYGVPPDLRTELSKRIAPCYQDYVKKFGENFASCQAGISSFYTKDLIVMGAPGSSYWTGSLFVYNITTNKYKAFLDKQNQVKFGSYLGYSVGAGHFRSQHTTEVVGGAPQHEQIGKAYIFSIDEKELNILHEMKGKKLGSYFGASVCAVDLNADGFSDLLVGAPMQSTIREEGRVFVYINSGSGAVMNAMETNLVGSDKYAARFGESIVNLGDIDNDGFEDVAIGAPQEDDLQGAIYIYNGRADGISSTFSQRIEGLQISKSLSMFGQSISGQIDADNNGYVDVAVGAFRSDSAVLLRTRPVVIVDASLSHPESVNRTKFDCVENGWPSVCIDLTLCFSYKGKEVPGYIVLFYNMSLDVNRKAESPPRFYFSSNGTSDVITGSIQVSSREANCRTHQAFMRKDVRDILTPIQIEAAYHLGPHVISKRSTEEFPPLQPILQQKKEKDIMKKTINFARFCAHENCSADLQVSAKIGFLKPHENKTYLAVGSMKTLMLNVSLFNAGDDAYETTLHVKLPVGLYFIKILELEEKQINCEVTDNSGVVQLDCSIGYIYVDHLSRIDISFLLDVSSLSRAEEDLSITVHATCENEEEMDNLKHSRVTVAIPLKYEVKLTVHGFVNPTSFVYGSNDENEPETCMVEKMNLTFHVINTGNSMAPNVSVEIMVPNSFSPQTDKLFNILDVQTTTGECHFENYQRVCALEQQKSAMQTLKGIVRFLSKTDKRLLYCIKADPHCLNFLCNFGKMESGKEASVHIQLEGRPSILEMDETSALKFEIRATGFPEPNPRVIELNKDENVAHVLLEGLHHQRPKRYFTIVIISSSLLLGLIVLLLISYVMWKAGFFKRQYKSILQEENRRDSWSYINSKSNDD
Chain of AP-2 complex subunit beta (Homo sapiens) (P63010 whole entry, looked up, the tested form may be a part, one chain of several): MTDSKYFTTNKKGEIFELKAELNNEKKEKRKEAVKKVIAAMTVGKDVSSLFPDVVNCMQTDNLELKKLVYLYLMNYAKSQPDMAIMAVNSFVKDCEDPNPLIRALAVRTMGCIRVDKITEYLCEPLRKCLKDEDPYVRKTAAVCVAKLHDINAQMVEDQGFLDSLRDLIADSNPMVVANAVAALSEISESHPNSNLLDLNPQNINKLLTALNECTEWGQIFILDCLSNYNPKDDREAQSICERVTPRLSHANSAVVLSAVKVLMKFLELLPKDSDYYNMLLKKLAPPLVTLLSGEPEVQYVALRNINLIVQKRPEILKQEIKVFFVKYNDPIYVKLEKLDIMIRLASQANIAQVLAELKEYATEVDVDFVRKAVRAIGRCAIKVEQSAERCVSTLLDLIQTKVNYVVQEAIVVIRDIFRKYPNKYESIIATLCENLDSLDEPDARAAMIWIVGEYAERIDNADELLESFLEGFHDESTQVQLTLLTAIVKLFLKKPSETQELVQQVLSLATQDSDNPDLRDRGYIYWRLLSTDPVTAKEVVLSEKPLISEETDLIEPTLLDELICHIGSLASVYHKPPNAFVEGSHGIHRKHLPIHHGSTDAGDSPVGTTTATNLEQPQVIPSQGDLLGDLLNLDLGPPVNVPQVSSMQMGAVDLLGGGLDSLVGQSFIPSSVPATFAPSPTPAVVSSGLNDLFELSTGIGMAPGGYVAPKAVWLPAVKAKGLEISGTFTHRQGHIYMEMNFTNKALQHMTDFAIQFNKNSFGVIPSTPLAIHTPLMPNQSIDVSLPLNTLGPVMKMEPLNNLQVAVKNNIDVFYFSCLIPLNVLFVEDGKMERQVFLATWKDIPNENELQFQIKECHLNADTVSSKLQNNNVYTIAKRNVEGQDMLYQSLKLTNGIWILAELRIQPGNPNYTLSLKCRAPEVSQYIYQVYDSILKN
Chain of Beta-adrenergic receptor kinase 1 (Homo sapiens) (P25098 whole entry, looked up): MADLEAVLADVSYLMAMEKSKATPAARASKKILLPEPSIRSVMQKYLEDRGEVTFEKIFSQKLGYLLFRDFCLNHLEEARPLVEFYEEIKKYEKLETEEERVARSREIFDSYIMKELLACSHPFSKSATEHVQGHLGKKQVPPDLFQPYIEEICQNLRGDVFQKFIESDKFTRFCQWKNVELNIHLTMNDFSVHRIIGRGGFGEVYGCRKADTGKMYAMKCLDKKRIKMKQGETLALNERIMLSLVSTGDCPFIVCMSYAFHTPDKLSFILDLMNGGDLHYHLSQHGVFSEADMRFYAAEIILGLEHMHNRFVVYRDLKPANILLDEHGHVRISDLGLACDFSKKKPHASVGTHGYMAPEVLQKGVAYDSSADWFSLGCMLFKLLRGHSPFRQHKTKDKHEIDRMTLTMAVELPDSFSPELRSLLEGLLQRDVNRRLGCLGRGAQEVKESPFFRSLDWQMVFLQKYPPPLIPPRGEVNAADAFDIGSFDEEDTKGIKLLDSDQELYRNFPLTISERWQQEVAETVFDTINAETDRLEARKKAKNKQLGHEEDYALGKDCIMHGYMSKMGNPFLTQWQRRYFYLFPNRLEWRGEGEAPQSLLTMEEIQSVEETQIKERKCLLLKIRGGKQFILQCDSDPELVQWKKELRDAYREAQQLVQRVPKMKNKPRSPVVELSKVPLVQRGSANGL
Chain of Beta-2 adrenergic receptor (Homo sapiens) (P07550 whole entry, looked up): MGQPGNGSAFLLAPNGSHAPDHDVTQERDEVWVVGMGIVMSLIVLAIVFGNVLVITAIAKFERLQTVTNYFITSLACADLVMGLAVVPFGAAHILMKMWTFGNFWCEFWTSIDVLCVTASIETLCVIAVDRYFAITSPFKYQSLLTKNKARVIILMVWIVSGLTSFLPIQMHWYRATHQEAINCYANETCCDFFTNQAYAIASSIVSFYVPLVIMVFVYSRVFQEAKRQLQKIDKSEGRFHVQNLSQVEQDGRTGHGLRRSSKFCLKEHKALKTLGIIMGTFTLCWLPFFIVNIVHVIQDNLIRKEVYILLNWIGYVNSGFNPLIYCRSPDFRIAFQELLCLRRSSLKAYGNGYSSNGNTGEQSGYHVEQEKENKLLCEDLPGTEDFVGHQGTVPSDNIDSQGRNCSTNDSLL
Chain of ATP-binding cassette sub-family B member 6 (Homo sapiens) (Q9NP58 whole entry, looked up): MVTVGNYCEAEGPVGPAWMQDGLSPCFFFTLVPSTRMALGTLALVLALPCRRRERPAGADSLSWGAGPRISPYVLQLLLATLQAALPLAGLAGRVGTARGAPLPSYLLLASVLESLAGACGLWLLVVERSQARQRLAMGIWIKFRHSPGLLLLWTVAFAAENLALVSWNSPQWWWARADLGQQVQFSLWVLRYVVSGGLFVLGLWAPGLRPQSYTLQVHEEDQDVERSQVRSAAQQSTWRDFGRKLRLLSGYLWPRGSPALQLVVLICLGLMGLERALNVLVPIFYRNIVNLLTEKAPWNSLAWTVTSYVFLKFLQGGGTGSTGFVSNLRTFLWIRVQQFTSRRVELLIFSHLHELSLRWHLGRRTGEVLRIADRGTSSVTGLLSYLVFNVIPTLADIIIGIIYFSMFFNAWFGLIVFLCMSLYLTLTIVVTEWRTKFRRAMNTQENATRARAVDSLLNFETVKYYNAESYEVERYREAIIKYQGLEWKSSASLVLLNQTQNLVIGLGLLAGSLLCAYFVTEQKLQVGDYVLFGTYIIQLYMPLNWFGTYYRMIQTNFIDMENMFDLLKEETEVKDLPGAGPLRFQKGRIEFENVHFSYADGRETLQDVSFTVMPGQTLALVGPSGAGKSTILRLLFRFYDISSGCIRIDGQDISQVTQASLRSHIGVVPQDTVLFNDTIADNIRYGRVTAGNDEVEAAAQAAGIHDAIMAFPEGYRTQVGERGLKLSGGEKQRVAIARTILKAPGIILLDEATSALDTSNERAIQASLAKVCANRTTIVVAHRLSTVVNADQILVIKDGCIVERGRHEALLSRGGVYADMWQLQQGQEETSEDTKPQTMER

COc1ccc(C2=CC(=O)C=CC2=O)cc1
111%: GFP response, % of DMSO [9, 21]
active: percent of DMSO control GFP [1] 84.7% | response [14] 64.2% | inhibition [15] 64.5% | response [16] 62.2%
inactive: GFP response vs DMSO [2] 105% | percent response of DMSO control [3] 68.5% | GFP response vs DMSO [4] 144% | GFP response, % of DMSO [5] 91.9% | GFP response vs DMSO [6] 109% | GFP response relative to DMSO [7] 119% | GFP response vs DMSO [8] 117% | GFP response, % of DMSO [9] 108% | vesicle binding response [10] 146% | inhibition [11] 4.84% | superoxide response (% of plate) [12] 80.4% | aptamer binding inhibition [13] 1% | binding (% of control) [17] 88.8% | efflux inhibition (fraction of control) [18] -0.04 | inhibition [19] -2% | differentiation response [20] -0.06%
64.5%: double positive events [10]
103%: GFP response, % of DMSO [9, 22]
120%: GFP response relative to DMSO [7, 23]
104%: GFP response vs DMSO [6, 22]
122%: GFP response relative to DMSO [7, 24]
114%: GFP response vs DMSO [6, 21]

Cn1c(=O)c(C(=O)NCCO)c(O)c2ccccc21
108%: GFP response, % of DMSO [9, 21]
102%: GFP response vs DMSO [6, 21]
103%: GFP response vs DMSO [6, 22]
inactive: percent of DMSO control GFP [1] 103% | GFP response vs DMSO [2] 105% | percent response of DMSO control [3] 103% | GFP response vs DMSO [4] 104% | GFP response, % of DMSO [5] 113% | GFP response vs DMSO [6] 101% | GFP response relative to DMSO [7] 87.6% | GFP response vs DMSO [8] 96.2% | GFP response, % of DMSO [9] 96.9% | vesicle binding response [10] 185% | inhibition [11] 15.9% | superoxide response (% of plate) [12] 104% | aptamer binding inhibition [13] 6% | response [14] -29.6% | inhibition [15] 6.89% | response [16] 2.23% | binding (% of control) [17] 103% | efflux inhibition (fraction of control) [18] 0 | inhibition [19] 1% | differentiation response [20] -5.97%
88.7%: GFP response relative to DMSO [7, 24]
60.8%: double positive events [10]
86.4%: GFP response relative to DMSO [7, 23]
97.3%: GFP response, % of DMSO [9, 22]

CN1CCN2c3ccccc3Cc3ccccc3C2C1 (stereo unspecified)
97.2%: GFP response relative to DMSO [7, 23] | GFP response relative to DMSO [7, 24]
61.8%: double positive events [10]
inactive: percent of DMSO control GFP [1] 90.2% | percent response of DMSO control [3] 118% | GFP response vs DMSO [4] 94.6% | GFP response, % of DMSO [5] 107% | GFP response vs DMSO [6] 99.3% | GFP response relative to DMSO [7] 95% | GFP response vs DMSO [8] 100% | GFP response, % of DMSO [9] 99.1% | vesicle binding response [10] 183% | inhibition [11] 8.4% | superoxide response (% of plate) [12] 99.6% | aptamer binding inhibition [13] 2% | response [14] 4.6% | inhibition [15] 36.1% | response [16] -3.99% | binding (% of control) [17] 95.6% | efflux inhibition (fraction of control) [18] -0.13 | inhibition [19] 3% | differentiation response [20] -0.82%
active: GFP response vs DMSO [2] 146%
94.8%: GFP response, % of DMSO [9, 21]
98.4%: GFP response vs DMSO [6, 21]
100%: GFP response vs DMSO [6, 22]
101%: GFP response, % of DMSO [9, 22]

— PubChem BioAssay
